esBAF inh = inhibitors of esBAF chromatin remodeling in mouse ES cells | Bmi1-luciferase knock-in reporter, 24 h; 100% = twice the neutral-well signal | reporter increase, % at 12.5 µM | 350,000 compounds, 2% hits; in the data active = activation above about 40%; inconclusive = no clear call, values can overlap the other calls;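 also: 0% = median of the plate's neutral control wells and 100% = double that signal; a rise in the Bmi1 reporter signal indicates esBAF inhibition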
HSF1 inh = HSF1 inhibition; NIH3T3-HGL HSE-luciferase, MG132-induced, luminescence 8 h; active compounds read low; activity change, negative = inhibition, % at 7.5 µM (by protocol); 300,000 compounds, 0.77% hits; AID 2098;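 active = more than half of replicate wells show activity change below -50%, luminescence cut by over half; inconclusive = some wells, but at most half, below -50%; inactive = no replicate well below -50%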;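 also: luciferase reports HSF-1 transcriptional activity via heat shock element; 0% = median of DMSO wells and -100% = zero luminescence signal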
SMARCA2 activ = activators of SMARCA2 function; MG213 cells, MMTV-luciferase reporter, dexamethasone, overnight; activation, % at 9.1 µM; 370,000 compounds, 1% hits; in the data active = activation above about 7.8%;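 also: 0% = vehicle wells and 100% = reference activator wells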
MITF TRPM1 HTS = MITF TRPM1 promoter activation in melanoma cells; SK-MEL-5 TRPM1-promoter luciferase, 24 h; % of positive control, neutral wells = 0; activation, % at 12.5 µM; 300,000 compounds, 0.75% hits;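 active = mean activation of at least 80% with every replicate also reaching 80%; inconclusive = mean reaches 80% but some replicate falls short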;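 also: 0% = neutral control wells and 100% = parthenolide positive control wells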
HSF-1 act = increases HSF-1 driven luciferase reporter signal | NIH3T3-HGL HSF-1 luciferase reporter, MG132, 8 h; 100% = twice DMSO control signal | activation, % at 9 µM | 300,000 compounds, 1.7% hits | AID 504408;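 active = mean replicate activation of at least 50% with a set share of replicates each reaching 50%; inconclusive = only one of those two conditions met; inactive = mean below 50% and too few replicates reaching it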;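 also: 0% = median of the neutral control wells and 100% = twice that signal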
Wnt bcat act = activates Wnt/beta-catenin signaling in a reporter cell assay; activator, plate reader; activation, % at 9.35 µM; 300,000 compounds, 1.2% hits; AID 743398; in the data active = activation above about 30%, passing the limit was not always enough; inconclusive = no clear call, values can overlap the other calls;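 also: 0% = neutral control wells and 100% = positive control wells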
SMARCA2 conf = confirmation of SMARCA2 (BRM) function activators; shares compounds with SMARCA2 activ; AID 652260; 3,500 compounds, 30% hits; activation, % at 9.1 µM; MG213 cells, MMTV-luciferase with dexamethasone, luminescence, overnight; MG213 cells expressing E1A, Rb sequestered; DMSO wells 0%, reference activator 100%;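 active = activation above its plate's cutoff, the mean activation of tested wells plus 3 SD, cut at about 7.9% in these data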
VP16 Luc act = GAL4-VP16 reporter activation counter-screen; 3,500 compounds, 41% hits; activation, % at 9.1 µM; AID 686939; shares compounds with SMARCA2 activ; HEK293 GAL4-VP16 pG5luc reporter, luciferase luminescence; scaled: DMSO wells 0%, SAHA wells 100%;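 active = activation above the solvent-only control well mean plus 3 SD, averaged across control plates, cut at about 5.2% in these data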
Active calls of the source: *. An excerpt weighted towards active compounds, which were near 4.3% of everything screened.

Screening C/C=C/c1ccc2c(c1)O[C@@H](CN(C)C(=O)Cc1cccnc1)[C@H](C)CN([C@@H](C)CO)S2(=O)=O returned esBAF inh -1.
O=C(/C=C\c1ccc(-c2ccccc2)o1)c1ccccc1 was read as HSF1 inh -19, SMARCA2 activ 8.2*, MITF TRPM1 HTS 33, HSF-1 act -28, Wnt bcat act 37*, SMARCA2 conf 16* and VP16 Luc act 8.1*.
For COc1ccc(C(=O)Nc2nccs2)cc1[N+](=O)[O-] the results were SMARCA2 activ 0, MITF TRPM1 HTS 15 and Wnt bcat act 3.
Screening COc1cccc(-c2nn3c(-c4cccc(C)c4)nnc3s2)c1 returned esBAF inh 17, HSF1 inh 2, SMARCA2 activ 11*, MITF TRPM1 HTS 39, HSF-1 act 13, SMARCA2 conf 5 and VP16 Luc act 5.
Screening Cc1ccc(C(=O)NCCCc2ccccc2)c(C)c1 returned HSF1 inh 18, SMARCA2 activ 10*, MITF TRPM1 HTS 50, HSF-1 act 35, Wnt bcat act 7, SMARCA2 conf 13* and VP16 Luc act 8.5*.
For CN(CC1CCOCC1)C(=O)c1ccc2nc(Cc3cccc(Cl)c3)oc2c1 the results were HSF1 inh 6, SMARCA2 activ -2, MITF TRPM1 HTS -6, HSF-1 act -5 and Wnt bcat act 2.
`O=C(COc1ccccc1Cl)OCC(=O)N1CCN(S(=O)(=O)c2ccccc2)CC1` gave esBAF inh -9, HSF1 inh -2, SMARCA2 activ 11*, MITF TRPM1 HTS -9, HSF-1 act -5, Wnt bcat act -6, SMARCA2 conf -2 and VP16 Luc act 0.
For COc1ccc(-n2c(=O)c3ccccc3c3ccccc3c2=O)c(OC)c1 the results were HSF1 inh -4, SMARCA2 activ -3, MITF TRPM1 HTS 7, HSF-1 act 3 and Wnt bcat act -4.
COCC(=O)Nc1ccc2c(c1)C(=O)N(C)[C@H]1CC[C@@H](CC(=O)NCc3ccccc3F)O[C@@H]1CO2 was read as esBAF inh -2.
Screening COc1ccc(C#Cc2ccc3c(c2)[C@@H]2[C@@H](CCN2C(=O)C2CCCCC2)[C@@H](CO)N3)cc1 returned esBAF inh -1.
OCCCCCN=c1cc(-c2ccccc2)oc2ccc(Cl)cc12 was read as esBAF inh 78*, HSF1 inh 69, SMARCA2 activ 13*, MITF TRPM1 HTS 3, HSF-1 act 98*, SMARCA2 conf 19* and VP16 Luc act 1.
`C[C@@H]1CN([C@@H](C)CO)C(=O)c2cc(NS(C)(=O)=O)ccc2O[C@@H](C)CCCCO[C@@H]1CN(C)C(=O)NC1CCCCC1` gave esBAF inh 7.
`CCc1ccc(OCC(=O)Nc2ncn[nH]2)cc1` gave esBAF inh 8, HSF1 inh 4, SMARCA2 activ 8.1*, MITF TRPM1 HTS 79, HSF-1 act 6, Wnt bcat act 24, SMARCA2 conf 11* and VP16 Luc act 8.7*.
O=C(NNC(=S)Nc1ccc(F)cc1F)c1ccco1 was read as esBAF inh 13, HSF1 inh 2, SMARCA2 activ 12*, MITF TRPM1 HTS 9, HSF-1 act 23, Wnt bcat act 4, SMARCA2 conf 8.6* and VP16 Luc act 3.
Screening NC(=O)c1sc2nc(-c3ccccc3)ccc2c1N returned esBAF inh 77*, HSF1 inh 20, SMARCA2 activ 8.1*, MITF TRPM1 HTS 27, HSF-1 act 41, Wnt bcat act 2, SMARCA2 conf 7 and VP16 Luc act 10*.
For CCC(=O)N1CC[C@@H]2[C@H](CO)Nc3ccc(-c4ccc(C(=O)N(C)C)cc4)cc3[C@@H]21 the results were esBAF inh 8.
CC(C)NC(=O)N(C)C[C@H]1Oc2ccc(NC(=O)Cc3ccccc3)cc2C(=O)N([C@@H](C)CO)C[C@@H]1C was read as esBAF inh -1.
For CCCNCc1cc(Cl)c(OCC)c(Cl)c1 the results were esBAF inh 7, HSF1 inh 24, SMARCA2 activ 9.1*, HSF-1 act 33, Wnt bcat act -3, SMARCA2 conf -4 and VP16 Luc act -1.
COc1ccc(NC(=O)c2ccc([N+](=O)[O-])o2)cc1 was read as esBAF inh 30, HSF1 inh 44, SMARCA2 activ 12*, HSF-1 act 64*, Wnt bcat act 1, SMARCA2 conf 29* and VP16 Luc act 3.
Screening O=C(NN=Cc1ccc2c(c1)OCO2)c1ccncc1 returned esBAF inh 9, SMARCA2 activ 2, MITF TRPM1 HTS -4 and Wnt bcat act -5.
For O=C(Nc1cc(F)ccc1F)N1C[C@@H]2[C@H](c3ccccc31)[C@H](CO)N2CC1CCCC1 the results were esBAF inh -2.
`CC(=O)N(C)c1ccc(OCC(O)Cn2c(C)nc3ccccc32)cc1` (stereo unspecified) gave HSF1 inh -9, SMARCA2 activ -1, MITF TRPM1 HTS -15, HSF-1 act -15 and Wnt bcat act -2.
Screening CCCN1C[C@H](C)[C@@H](OC)CN(C)C(=O)c2cc(NC(=O)COC)ccc2OC[C@H]1C returned esBAF inh -1.
O=C(OCC(=O)N1CCN(S(=O)(=O)c2ccc(Cl)cc2)CC1)c1ccc([N+](=O)[O-])o1 was read as esBAF inh -9, HSF1 inh 19, SMARCA2 activ 8.9*, MITF TRPM1 HTS -15, HSF-1 act inconclusive, Wnt bcat act -2, SMARCA2 conf 3 and VP16 Luc act 4.
Screening CCCCc1ccc(NC(=O)COCC)cc1 returned esBAF inh 33, HSF1 inh 3, SMARCA2 activ 8.1*, HSF-1 act 16, SMARCA2 conf 3 and VP16 Luc act 5.
For Clc1ccccc1OCc1nc(-c2ccncc2)no1 the results were esBAF inh inconclusive, SMARCA2 activ 2 and MITF TRPM1 HTS 77.
`COc1ccc2cc3cc(C(=O)N4CCCC(C)C4)oc3nc2c1` (stereo unspecified) gave esBAF inh 16, HSF1 inh 15, SMARCA2 activ 8.8*, MITF TRPM1 HTS 48, HSF-1 act 19, Wnt bcat act 32*, SMARCA2 conf 3 and VP16 Luc act 9.2*.
`Cc1cc(C)nc(NC(=O)/C=C/c2ccc3c(c2)OCO3)c1` gave esBAF inh 48*, HSF1 inh 22, SMARCA2 activ 11*, MITF TRPM1 HTS 115*, HSF-1 act 37, Wnt bcat act 44*, SMARCA2 conf 9.9* and VP16 Luc act 8.4*.

Source: PubChem (several laboratories)
